Source: PubChem BioAssay AID1159580 (chemical genetic matrix, 2015)
Several values for one entry are separate records, joined by “and”; a condition that tells them apart may be missing. Identical values can stand only once. Hit rate of the full screen: of about 5,500 compounds, about 2,000 (36%) were called active. Another 18% or so got no clear call; they are omitted. No stated cut-off is given here; in the data, active means normalized growth mostly below about 0.91 (no sharp cut-off); inconclusive means no clear call, values can overlap the other calls; inactive means mostly above about 0.92. The list shows a part of the results.

Experiment: chemical genetic growth profiling, strain panel (AID 1159580);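 further: tested at 20 µM; growth read once vehicle control cultures reached saturation at 30 °C; 1 = growth at the plate median or of vehicle wells; lower values mean less growth of the strain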
Details: S. cerevisiae deletion strains, growth OD

Measured: normalized growth

CCCCN(CC)c1c([N+](=O)[O-])cc(C(F)(F)F)cc1[N+](=O)[O-]
inactive: locus YAL013W, strain DEP1, hits give low values 1.01 | locus YAL021C, strain ccr4, hits give low values 0.998 | locus YAL026C, strain drs2, hits give low values 1.02 | locus YAL030W, strain snc1, hits give low values 1.02 | locus YBL061C, strain skt5, hits give low values 1 | locus YBR009C, strain hhf1, hits give low values 1 | locus YBR021W, strain FUR4, hits give low values 1.03 | locus YBR023C, strain chs3, hits give low values 1.01 | locus YBR171W, strain sec66, hits give low values 1.03 | locus YBR229C, strain ROT2, hits give low values 0.999 | locus YBR231C, strain swc5, hits give low values 1 | locus YBR279W, strain paf1, hits give low values 1.01 | locus YCL011C, strain gbp2, hits give low values 1 | locus YCL016C, strain dcc1, hits give low values 1.01 | locus YCL029C, strain bik1, hits give low values 1.02 | locus YCL061C, strain MRC1, hits give low values 1.01 | locus YCL069W, strain vba3, hits give low values 1.02 | locus YCR088W, strain abp1, hits give low values 1.01 | locus YDL005C, strain med2, hits give low values 1.02 | locus YDL035C, strain GPR1, hits give low values 1.02 | locus YDL040C, strain nat1, hits give low values 1.01 | locus YDL074C, strain BRE1, hits give low values 1.03 | locus YDL101C, strain DUN1, hits give low values 1.01 | locus YDL134C, strain PPH21, hits give low values 1.01 | locus YDL185W, strain tfp1, hits give low values 1.03 | locus YDL192W, strain arf1, hits give low values 1.02 | locus YDR001C, strain nth1, hits give low values 1.01 | locus YDR069C, strain doa4, hits give low values 1 | locus YDR101C, strain arx1, hits give low values 1.01 | locus YDR137W, strain rgp1, hits give low values 0.98 | locus YDR150W, strain NUM1, hits give low values 1.01 | locus YDR159W, strain sac3, hits give low values 1 | locus YDR162C, strain NBP2, hits give low values 1.02 | locus YDR195W, strain ref2 1.01 | locus YDR297W, strain sur2, hits give low values 1 | locus YDR318W, strain mcm21, hits give low values 1.01 | locus YDR334W, strain swr1, hits give low values 1.02 | locus YDR335W, strain msn5, hits give low values 1.02 | locus YDR388W, hits give low values 1.01 | locus YDR392W, strain spt3, hits give low values 1.01 | locus YDR502C, strain sam2, hits give low values 1.01 | locus YEL003W, strain gim4, hits give low values 1.02 | locus YEL037C, strain rad23, hits give low values 1.01 | locus YEL061C, strain CIN8 (second series), hits give low values 1.03 | locus YEL061C, strain CIN8, hits give low values 1.01 | locus YER015W, strain faa2, hits give low values 1.02 | locus YER016W, strain bim1, hits give low values 1.01 | locus YER110C, hits give low values 1.02 | locus YER111C, strain swi4, hits give low values 1.01 | locus YER155C, strain BEM2 (second series), hits give low values 1.03 | locus YER155C, strain BEM2, hits give low values 1.01 | locus YER167W, strain BCK2, hits give low values 1.01 | locus YFR010W, strain ubp6, hits give low values 1.02 | locus YGL078C, strain dbp3, hits give low values 1.01 | locus YGL086W, strain mad1, hits give low values 1.01 | locus YGL167C, strain pmr1, hits give low values 1.01 | locus YGL173C, strain kem1, hits give low values 1.01 | locus YGL227W, strain vid30, hits give low values 1.01 | locus YGL240W, strain doc1, hits give low values 1.02 | locus YGL248W, strain PDE1, hits give low values 1 | locus YGL253W, strain hxk2, hits give low values 1.02 | locus YGR078C, strain PAC10, hits give low values 1.01 | locus YGR135W, strain pre9, hits give low values 1.01 | locus YGR229C, strain SMI1, hits give low values 1.02 | locus YGR252W, strain gcn5, hits give low values 1.05 | locus YHR013C, strain ard1, hits give low values 1.06 | locus YHR027C, strain rpn1, hits give low values 1.03 | locus YHR030C, strain SLT2, hits give low values 1.01 and 1.08 | locus YHR079C, strain IRE1 (second series), hits give low values 1.01 | locus YHR079C, strain IRE1, hits give low values 1.03 | locus YHR094C, strain hxt1, hits give low values 1.01 | locus YHR129C, strain ARP1, hits give low values 1.01 | locus YHR142W, strain chs7, hits give low values 1.02 | locus YHR200W, strain rpn10, hits give low values 1.01 | locus YIL066C, strain RNR3, hits give low values 1.01 | locus YIL073C, strain SPO22, hits give low values 1.02 | locus YIL125W, strain kgd1, hits give low values 1.01 | locus YIR030C, strain dcg1, hits give low values 1.01 | locus YJL092W, strain hpr5, hits give low values 1.01 | locus YJL095W, strain BCK1 (second series), hits give low values 1.01 | locus YJL095W, strain BCK1, hits give low values 0.996 and 1.05 | locus YJL115W, strain asf1, hits give low values 1.01 | locus YJL129C, strain trk1, hits give low values 1.01 | locus YJL134W, strain LCB3, hits give low values 1.01 | locus YJL154C, strain vps35, hits give low values 1.02 | locus YJL164C, strain tpk1, hits give low values 1.01 | locus YJL166W, strain qcr8, hits give low values 1 | locus YJL168C, strain set2, hits give low values 1.01 | locus YJL187C, strain SWE1 (second series), hits give low values 1.01 | locus YJL187C, strain SWE1, hits give low values 1.01 | locus YJR043C, strain POL32, hits give low values 1.02 | locus YJR066W, strain TOR1, hits give low values 0.992
